Measured values: PubChem BioAssay AID1159580 (chemical genetic matrix, 2015)
Values joined by “and” are separate entries in the source; they are usually repeats but may differ in a detail not shown here. Equal values may be shown once. Out of some 5,500 compounds screened, about 2,000 (36%) were called active. Inconclusive results (about 18%) are left out. Rule as the data show it: active = normalized growth mostly below about 0.91 (no sharp cut-off); inconclusive = no clear call, values can overlap the other calls; inactive = mostly above about 0.92. Some of the results follow.

Experiment: chemical genetic growth profiling, strain panel (AID 1159580);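 also: tested at 20 µM; growth read once vehicle control cultures reached saturation at 30 °C; 1 = growth at the plate median or of vehicle wells; lower values mean less growth of the strain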
Conditions: S. cerevisiae deletion strains, growth OD

Measured: normalized growth

CO[C@H]1C[C@H](O[C@H]2[C@H](C)[C@@H](OC3O[C@H](C)C[C@H](N(C)C)[C@H]3O)[C@@H](C)C[C@]3(CO3)C(=O)[C@H](C)[C@@H](O)[C@@H](C)[C@@H](C)OC(=O)[C@@H]2C)O[C@@H](C)[C@@H]1O (some centres not stated)
inactive: locus YAL013W, strain DEP1, active compounds read low 1.01 | locus YAL021C, strain ccr4, active compounds read low 1.03 | locus YAL026C, strain drs2, active compounds read low 0.991 | locus YAL030W, strain snc1, active compounds read low 1.01 | locus YBL061C, strain skt5, active compounds read low 1 | locus YBR009C, strain hhf1, active compounds read low 0.96 | locus YBR021W, strain FUR4, active compounds read low 0.994 | locus YBR023C, strain chs3, active compounds read low 1.02 | locus YBR171W, strain sec66, active compounds read low 0.996 | locus YBR229C, strain ROT2, active compounds read low 1.02 | locus YBR231C, strain swc5, active compounds read low 1.02 | locus YBR279W, strain paf1, active compounds read low 1.01 | locus YCL011C, strain gbp2, active compounds read low 0.998 | locus YCL016C, strain dcc1, active compounds read low 1.02 | locus YCL029C, strain bik1, active compounds read low 1 | locus YCL061C, strain MRC1, active compounds read low 1.02 | locus YCL069W, strain vba3, active compounds read low 1 | locus YCR088W, strain abp1, active compounds read low 1.01 | locus YDL005C, strain med2, active compounds read low 1.02 | locus YDL035C, strain GPR1, active compounds read low 1.01 | locus YDL040C, strain nat1, active compounds read low 1.01 | locus YDL074C, strain BRE1, active compounds read low 1.02 | locus YDL101C, strain DUN1, active compounds read low 1.02 | locus YDL134C, strain PPH21, active compounds read low 1.01 | locus YDL185W, strain tfp1, active compounds read low 1.01 | locus YDL192W, strain arf1, active compounds read low 1.01 | locus YDR001C, strain nth1, active compounds read low 1 | locus YDR069C, strain doa4, active compounds read low 1.03 | locus YDR101C, strain arx1, active compounds read low 1 | locus YDR137W, strain rgp1, active compounds read low 0.998 | locus YDR150W, strain NUM1, active compounds read low 1 | locus YDR159W, strain sac3, active compounds read low 0.994 | locus YDR162C, strain NBP2, active compounds read low 1.01 | locus YDR195W, strain ref2 1.01 | locus YDR297W, strain sur2, active compounds read low 1.01 | locus YDR318W, strain mcm21, active compounds read low 1.01 | locus YDR334W, strain swr1, active compounds read low 0.995 | locus YDR335W, strain msn5, active compounds read low 0.998 | locus YDR388W, active compounds read low 0.991 | locus YDR392W, strain spt3, active compounds read low 0.945 | locus YDR502C, strain sam2, active compounds read low 1.02 | locus YEL003W, strain gim4, active compounds read low 0.987 | locus YEL037C, strain rad23, active compounds read low 0.994 | locus YEL061C, strain CIN8 (second series), active compounds read low 0.999 | locus YEL061C, strain CIN8, active compounds read low 1 | locus YER015W, strain faa2, active compounds read low 0.992 | locus YER016W, strain bim1, active compounds read low 1.02 | locus YER110C, active compounds read low 0.986 | locus YER111C, strain swi4, active compounds read low 1 | locus YER155C, strain BEM2 (second series), active compounds read low 1.02 | locus YER155C, strain BEM2, active compounds read low 1 | locus YER167W, strain BCK2, active compounds read low 1.01 | locus YFR010W, strain ubp6, active compounds read low 0.988 | locus YGL078C, strain dbp3, active compounds read low 1 | locus YGL086W, strain mad1, active compounds read low 0.995 | locus YGL167C, strain pmr1, active compounds read low 0.994 | locus YGL173C, strain kem1, active compounds read low 1 | locus YGL227W, strain vid30, active compounds read low 1.02 | locus YGL240W, strain doc1, active compounds read low 1.03 | locus YGL248W, strain PDE1, active compounds read low 1.02 | locus YGL253W, strain hxk2, active compounds read low 1.02 | locus YGR078C, strain PAC10, active compounds read low 1.02 | locus YGR135W, strain pre9, active compounds read low 1.01 | locus YGR229C, strain SMI1, active compounds read low 1.03 | locus YGR252W, strain gcn5, active compounds read low 1.14 | locus YHR013C, strain ard1, active compounds read low 1.02 | locus YHR027C, strain rpn1, active compounds read low 0.999 | locus YHR030C, strain SLT2, active compounds read low 1.01 | locus YHR079C, strain IRE1 (second series), active compounds read low 0.989 | locus YHR079C, strain IRE1, active compounds read low 1.01 | locus YHR094C, strain hxt1, active compounds read low 0.98 | locus YHR129C, strain ARP1, active compounds read low 0.998 | locus YHR142W, strain chs7, active compounds read low 0.972 | locus YHR200W, strain rpn10, active compounds read low 1.01 | locus YIL066C, strain RNR3, active compounds read low 1.02 | locus YIL073C, strain SPO22, active compounds read low 1.05 | locus YIL125W, strain kgd1, active compounds read low 1 | locus YIR030C, strain dcg1, active compounds read low 0.993 | locus YJL092W, strain hpr5, active compounds read low 1.01 | locus YJL095W, strain BCK1 (second series), active compounds read low 1.01 | locus YJL095W, strain BCK1, active compounds read low 1.03 and 0.995 | locus YJL115W, strain asf1, active compounds read low 0.991 | locus YJL129C, strain trk1, active compounds read low 1 | locus YJL134W, strain LCB3, active compounds read low 1 | locus YJL154C, strain vps35, active compounds read low 1 | locus YJL164C, strain tpk1, active compounds read low 0.982 | locus YJL166W, strain qcr8, active compounds read low 1.03 | locus YJL168C, strain set2, active compounds read low 0.987 | locus YJL187C, strain SWE1 (second series), active compounds read low 1.02 | locus YJL187C, strain SWE1, active compounds read low 1 | locus YJR043C, strain POL32, active compounds read low 1.02 | locus YJR066W, strain TOR1, active compounds read low 0.981
